Test results reported in PubChem BioAssay.
The source made the active and inactive calls. Unless noted, how the calls were made is not given here.

Legend:
[1] = HepG2 liver cancer cell viability effects, profiling panel, resazurin fluorescence, 24 h, PK04 Diversity Set (AID 1172); settings: higher = more signal; further: test concentration not given here
[2] = basal S. cerevisiae growth modulation, no modifier, primary screen, OD600, strain BY4716, 24 h, basal condition (AID 1173); settings: OD600, 24 h, higher = more signal, called active from +8 up or from −8 down
[3] = MM1S myeloma cell viability, profiling panel, resazurin fluorescence, basal, 24 h, PK04 Diversity Set (AID 1174); settings: higher = more signal, called active from +8 up or from −8 down;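 further: MM1S multiple myeloma cell line; test concentration not given here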
[4] = target: Dihydroorotate dehydrogenase (quinone), mitochondrial (Plasmodium falciparum (isolate 3D7)) (UniProt Q08210); test: PfDHODH enzyme inhibitors, primary screen, biochemical, C-terminal His tag, absorbance 600 nm (AID 1175); settings: DCIP absorbance 600 nm, higher = more signal, called active from +8 up or from −8 down;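 further: recombinant parasite enzyme with a five histidine tag at its C terminus; test concentration not given here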
[5] = P. aeruginosa biofilm formation inhibitors, primary screen, strain PAO1, LB-PBS medium, absorbance 600 nm (AID 1176); further: test concentration not given here; settings: P. aeruginosa PAO1 growth/biofilm, A600, 12 h; higher = more signal
[6] = S. cerevisiae RM11-1a growth modifiers, primary screen, strain RM11-1a, OD600, basal, 24 h (AID 1177); settings: OD600, 24 h, higher = more signal, called active from +8 up or from −8 down;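 further: cultures grown under basal conditions with no added stressor; test concentration not given here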
[7] = E. coli acrAB mutant growth effects, primary screen, E. coli filamentation inducers, strain DRC39, OD650, 24 h (AID 1178); settings: higher = more signal, called active from +8 up or from −8 down;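 further: growth measured as culture turbidity by optical density at 650 nm; test concentration not given here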
[8] = E. coli acrAB mutant growth effects, primary screen, E. coli filamentation inducers, strain DRC39, OD650, 48 h (AID 1179);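 further: screen aims at cell division blockers that make cells filament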; settings: E. coli DRC39 delta-acrAB growth, higher = more signal, called active from +8 up or from −8 down
[9] = RPMI8226 myeloma cell viability, profiling panel, resazurin fluorescence, basal, 24 h, PK04 Diversity Set (AID 1180); settings: higher = more signal;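 further: RPMI8826 multiple myeloma cell line at 5000 cells per well; test concentration not given here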
[10] = target: E3 ubiquitin-protein ligase XIAP (Homo sapiens) (UniProt P98170); test: XIAP binders, primary screen, biophysical, small-molecule microarray, fluorescence 635 nm (AID 1181); settings: small-molecule microarray binding, higher = more signal;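 further: score merges 667 nm emission and signal to noise over triplicate slides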
Sequence of E3 ubiquitin-protein ligase XIAP (Homo sapiens) (P98170 whole entry, looked up): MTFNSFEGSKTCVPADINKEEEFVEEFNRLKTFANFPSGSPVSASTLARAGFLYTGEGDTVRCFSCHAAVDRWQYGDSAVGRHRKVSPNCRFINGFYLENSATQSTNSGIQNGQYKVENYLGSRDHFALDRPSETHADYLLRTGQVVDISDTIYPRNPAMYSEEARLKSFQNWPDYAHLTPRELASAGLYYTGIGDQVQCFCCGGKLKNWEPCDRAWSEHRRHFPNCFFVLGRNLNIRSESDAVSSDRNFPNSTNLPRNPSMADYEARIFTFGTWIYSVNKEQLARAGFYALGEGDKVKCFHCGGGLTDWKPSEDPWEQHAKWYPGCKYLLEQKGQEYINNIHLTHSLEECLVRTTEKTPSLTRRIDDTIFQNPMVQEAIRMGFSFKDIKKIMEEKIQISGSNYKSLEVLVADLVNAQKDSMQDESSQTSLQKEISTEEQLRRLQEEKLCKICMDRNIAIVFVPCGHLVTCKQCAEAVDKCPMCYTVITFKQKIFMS

Sequence of Dihydroorotate dehydrogenase (quinone), mitochondrial (Plasmodium falciparum (isolate 3D7)) (Q08210 whole entry, looked up): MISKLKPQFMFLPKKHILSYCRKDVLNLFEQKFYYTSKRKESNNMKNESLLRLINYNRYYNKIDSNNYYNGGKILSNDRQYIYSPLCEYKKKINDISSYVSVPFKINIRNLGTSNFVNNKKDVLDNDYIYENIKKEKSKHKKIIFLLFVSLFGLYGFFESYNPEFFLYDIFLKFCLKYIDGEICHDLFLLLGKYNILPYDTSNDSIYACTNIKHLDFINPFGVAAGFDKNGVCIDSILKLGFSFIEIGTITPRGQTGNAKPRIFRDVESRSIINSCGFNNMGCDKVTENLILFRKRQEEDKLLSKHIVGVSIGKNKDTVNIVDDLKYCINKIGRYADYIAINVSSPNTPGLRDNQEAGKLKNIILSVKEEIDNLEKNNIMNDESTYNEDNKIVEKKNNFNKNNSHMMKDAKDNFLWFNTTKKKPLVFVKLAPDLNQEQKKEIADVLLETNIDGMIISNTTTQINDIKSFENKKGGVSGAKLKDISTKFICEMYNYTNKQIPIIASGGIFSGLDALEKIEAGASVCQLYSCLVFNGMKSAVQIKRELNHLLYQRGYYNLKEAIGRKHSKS

Row | Compound | z-score [1] | z-score [2] | z-score [3] | composite z-score [4] | z-score [5] | z-score [6] | z-score [7] | z-score [8] | z-score [9] | composite z-score [10]
1 | O=C1NC(=O)C2C1C=CC(C(O)c1ccc3c(c1)OCO3)N2Nc1ccc(Cl)cc1Cl (stereo not given) | -0.996 | -14 (active) | -1.33 (inactive) | -0.703 (inactive) | 1.38 (inactive) | -0.101 (inactive) | -0.145 (inactive) | -2.73 (inactive) | -0.93 | 0.205
2 | O=c1c2ccc(Br)cc2nc(-c2ccccc2)n1Cc1cccc(O)c1 | -0.187 | -2.04 (inactive) | -1.1 (inactive) | 0.515 (inactive) | 0.186 (inactive) | 0.159 (inactive) | 0.362 (inactive) | 0.39 (inactive) | -0.0974 | -0.151
3 | O=C1O[C@H](c2ccccc2)[C@H](c2ccccc2)N2[C@H]1[C@@H](C(=O)NC[C@H](O)c1ccccc1)[C@]1(C(=O)Nc3ccccc31)[C@H]2c1ccccc1OCCO | -2.69 | -0.251 (inactive) | -9.21 (active) | -0.719 (inactive) | 3.02 (inactive) | 1.75 (inactive) | 0.346 (inactive) | 0.784 (inactive) | -7.33 | 0.189
4 | COC(=O)[C@@]1(Cc2ccc(OC)cc2)[C@H]2c3cc(C(=O)N4CCCC4)n(CCF)c3C[C@H]2CN1C(=O)c1ccccc1 | -0.952 | 1.1 (inactive) | -2.21 (inactive) | 0.0648 (inactive) | 1.06 (inactive) | 0.977 (inactive) | -1.52 (inactive) | -1.09 (inactive) | -1.72 | -0.0471
5 | C=CCNC(=O)[C@H]1[C@@H]2C(=O)O[C@@H](c3ccccc3)[C@@H](c3ccccc3)N2[C@@H](c2ccc(OCCO)cc2)[C@]12C(=O)N(C(=O)OCCOC)c1ccc(C#CC3=CCCCC3)cc12 | 0.293 | 0.567 (inactive) | -0.344 (inactive) | -0.91 (inactive) | 2.06 (inactive) | 1.45 (inactive) | -0.178 (inactive) | 0.215 (inactive) | 0.136 | -0.0727
6 | O=C1O[C@H](c2ccccc2)[C@H](c2ccccc2)N2[C@H]1[C@@H](C(=O)N1CCN(c3ncccn3)CC1)[C@]1(C(=O)Nc3ccc(C#CCCO)cc31)[C@H]2c1ccccc1OCCO | -0.141 | 0.687 (inactive) | -0.31 (inactive) | -0.49 (inactive) | 1.34 (inactive) | 1.91 (inactive) | 0.156 (inactive) | 0.614 (inactive) | -1.36 | -0.16
7 | O=C1c2ccccc2C(=O)C2CC([C@H]3Oc4ccccc4S(=O)(=O)N4CCC[C@@H]34)=CCC12 (stereo not given in full) | 0.0623 | -2.32 (inactive) | -0.583 (inactive) | 0.0834 (inactive) | -0.246 (inactive) | -0.841 (inactive) | 1.96 (inactive) | 0.34 (inactive) | 0.183 | 0.0374
8 | O=C1OCC=C[C@H]2OC34C=CCN(CCN5CCOCC5)C(=O)[C@H]3N(CCCCCO)C(=O)[C@@H]4[C@@H]12 (stereo not given in full) | -0.267 | -0.654 (inactive) | -1.12 (inactive) | 0.31 (inactive) | -0.525 (inactive) | 0.105 (inactive) | -1.18 (inactive) | -1.37 (inactive) | -0.82 | 0.11
9 | COCCOC(=O)N1C(=O)[C@@]2(c3cc(C#Cc4ccc(OC)cc4)ccc31)[C@H](C(=O)N1CCc3cc(OC)c(OC)cc3C1)[C@H]1C(=O)O[C@H](c3ccccc3)[C@H](c3ccccc3)N1[C@@H]2c1ccc(OCCO)cc1 | -0.562 | 1.39 (inactive) | -0.12 (inactive) | -0.0739 (inactive) | 1.27 (inactive) | 2.92 (inactive) | -0.997 (inactive) | -1.19 (inactive) | 0.54 | 0.365
10 | C=C(/C(=C/C[C@@H](OC(=O)c1ccncc1)c1ccccc1OCCO)c1cnc2ccccc2c1)C(C)C | -1.11 | -18.3 (active) | -0.807 (inactive) | -6.99 (inactive) | 0.485 (inactive) | -21.9 (active) | -0.328 (inactive) | -0.805 (inactive) | -0.365 | 0.326
11 | COCCOC(=O)N1C(=O)[C@@]2(c3cc(C#Cc4ccc(OC)cc4)ccc31)[C@H](C(=O)N1CCc3cc(OC)c(OC)cc3C1)[C@H]1C(=O)O[C@H](c3ccccc3)[C@H](c3ccccc3)N1[C@@H]2c1ccc(O)cc1 | -0.0637 | 1.12 (inactive) | -0.108 (inactive) | 0.751 (inactive) | 0.858 (inactive) | 2.08 (inactive) | -0.145 (inactive) | 0.26 (inactive) | 0.0506 | 0.202
12 | COc1ccc([Si](C)(C)[C@@H]2[C@@H](CC(=O)N(CCO)Cc3ccccc3)O[C@]3(C(=O)N(C)c4c(Br)cc(C)cc43)[C@H]2C)cc1 | -1.57 | -0.951 (inactive) | -1.79 (inactive) | 0.216 (inactive) | 0.802 (inactive) | 1.64 (inactive) | -0.109 (inactive) | -0.75 (inactive) | -2.21 | -0.174
